Results taken from PubChem BioAssay (NCI).
Compounds without any hit were thinned out: in the full panel of roughly 83,000, 20% have a hit.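 Cells were grown in 96-well plates and exposed to the test compound at a single concentration for 48 hours; results are reported as percent growth, with values below 10 considered active.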 Values without a mark were called inactive. Activity calls are given as the source filed them.

Test system: MDA-MB-468 breast
Assay: NCI-60 one-dose screen, 48 h (100 = growth as untreated, 0 = no growth, -100 = all killed)
Conditions: 10 µM unless noted

SMILES | growth
COc1cc(C(=O)/C=C/c2c(-c3cccs3)nc3sc(C)cn23)cc(OC)c1OC | -4.34% (active)
CN1CCN(Cc2ccc(NC(=O)c3cncc(C#Cc4cnc5ccc(N6CCN(C)CC6)nn45)c3)cc2C(F)(F)F)CC1 | -75.2% (active)
CCOC(=O)c1c(O)c2cc(-c3ccccc3)nc(OCC)c2c(=O)n1C | 89%
